Reference: PubChem BioAssay (NCATS)
Records with an inconclusive call do not appear. Calls of active or inactive are those of the source. Calls come from the whole dose curve; as a rule, active = well fitted inhibition curve with a large enough effect; inconclusive = small, poorly fitted or top-dose-only effect; inactive = flat fitted curve, though single readings scatter.

Tests used:
Test in all cases: qHTS profiling for inhibitors of Plasmodium falciparum proliferation (AID 504749); note: nearly all actives have a fitted effect of over 60% in size
Conditions in all cases: P. falciparum in erythrocytes, SYBR Green DNA, 72 h; series mostly up to 28.7 µM
[1] = system: ATS95
Method in brief: (§1)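 Each compound contacts P. falciparum-infected red blood cells for 72 h at 37 C; lysis buffer (Tris, EDTA, saponin, Triton X, SYBR Green I) is added and fluorescence measured next morning; values normalized to controls.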

[2] = system: C2A
Method in brief: as §1

[3] = system: CP185
Method in brief: as §1

[4] = system: CP191
Method in brief: as §1

[5] = system: CP192
Method in brief: as §1

[6] = system: CP194
Method in brief: as §1

[7] = system: CP201
Method in brief: as §1

[8] = system: CP203
Method in brief: as §1

[9] = system: CP211
Method in brief: as §1

[10] = system: CP215
Method in brief: as §1

[11] = system: CP217
Method in brief: as §1

[12] = system: CP237
Method in brief: as §1

[13] = system: CP238
Method in brief: as §1

[14] = system: CP247
Method in brief: as §1

[15] = system: CP250
Method in brief: as §1

[16] = system: CP252
Method in brief: as §1

[17] = system: CP256
Method in brief: as §1

[18] = system: CP260
Method in brief: as §1

[19] = system: CP262
Method in brief: as §1

[20] = system: CP265
Method in brief: as §1

Measured: Potency

NS(=O)(=O)c1ccc(Cl)c(S(N)(=O)=O)c1
inactive: all assays above

CC(=O)Nc1ccc(OC(=O)c2ccccc2OC(C)=O)cc1
inactive: all assays above

Oc1ccccc1C=NCc1ccccc1
inactive: all assays above

c1ccc(-c2nc[nH]c2-c2ccccc2)cc1
inactive: all assays above

Nc1nc(-c2ccccc2)c(Br)c(=O)[nH]1
inactive: all assays above

COc1cc(C(=S)N2CCOCC2)ccc1O
inactive: all assays above

OC[C@H]1O[C@@H]2O[C@H]3[C@H](O)[C@@H](O)[C@@H](O[C@H]4[C@H](O)[C@@H](O)[C@@H](O[C@H]5[C@H](O)[C@@H](O)[C@@H](O[C@H]6[C@H](O)[C@@H](O)[C@@H](O[C@H]7[C@H](O)[C@@H](O)[C@@H](O[C@H]8[C@H](O)[C@@H](O)[C@@H](O[C@H]1[C@H](O)[C@H]2O)O[C@@H]8CO)O[C@@H]7CO)O[C@@H]6CO)O[C@@H]5CO)O[C@@H]4CO)O[C@@H]3CO
inactive: all assays above

CCC1Nc2cc(Cl)c(S(N)(=O)=O)cc2S(=O)(=O)N1 (stereo not given)
inactive: all assays above

O=C(O)C(Cc1cc(I)c(O)c(I)c1)c1ccccc1 (stereo not given)
inactive: all assays above

Cc1c[nH]c2ccccc12
inactive: all assays above

CC(=O)OC[C@H]1O[C@@H](n2ncc(=O)[nH]c2=O)[C@H](OC(C)=O)[C@@H]1OC(C)=O
inactive: all assays above

COc1ccc(/C=N/NC(=O)c2ccncc2)cc1OC
inactive: all assays above

CC(=O)Nc1ccc(S(=O)(=O)Nc2ccc([N+](=O)[O-])cc2)cc1
inactive: all assays above
